Assay results published in PubChem BioAssay (NCI).
This is part of a sample that, as a whole, favours compounds with a hit. Of some 83,000 tested, about 20% had one in any assay.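 In brief: 96-well plates, 48 h treatment, single concentration, percent growth endpoint.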 Calls of active or inactive are those of the source.

Each molecule was assayed on HS 578T breast (assay: NCI-60 one-dose screen, 48 h (100 = growth as untreated, 0 = no growth, -100 = all killed)). Conditions: 10 µM unless noted.
Description: Growth inhibition of the HS 578T human tumor cell line is measured as a screen for anti-cancer activity. Cells are grown in 96 well plates and exposed to the test compound for 48 hours. Compounds are tested at a single concentration, which is 10^-5 M for most compounds. The reported endpoint is percent growth (GI% or GIPRCNT), where numbers from 0 - 100% represent growth inhibition, and numbers from -100% - 0 represent cell death. For example, a value of 40 represents 60% growth inhibition. A value of 0 means no net growth occurred over the course of the experiment. A value of -40 indicates 40% of cells at the beginning of the experiment died by the end of the experiment. A value of -100 means all cells are dead at the end of the experiment.
NCI-60 Human Tumor Cell Lines Screen was performed using the standard one-dose NCI protocol, which is described in more detail at https://dtp.cancer.gov/discovery_development/nci-60/default.htm.
Compounds with GIPRCNT values below 10 were considered active. Activity score was based on GIPRCNT using the following formula: […]
Score is 0 for GIPRCNT values of 100 or above, 50 for GIPRCNT values of 0, and 100 for GIPRCNT values of -100.

Compound | growth
Cc1cc2nc(C)c(C)nc2cc1C | 108% (inactive)
COc1ccc2c(ccc[n+]2C)c1 | 80.2% (inactive)
COC1C(=O)CCC2(CO2)C1(O)C1(C)OC1CCC(C)C (stereo not given) | 90.5% (inactive)
CC(C)(C)CC1(C)NC(=O)NC1=O (stereo not given) | 105% (inactive)
CC(=O)Nc1ccc(C(=O)c2ccc(S(=O)(=O)Nc3ccccc3)cc2)cc1 | 127% (inactive)
Clc1ccc(-c2noc(/C=C\c3ccccc3)n2)cc1 | 119% (inactive)
CCC12OC(COc3ccccc3)CN1CCN2c1ccccc1 (stereo not given) | 99.1% [100 µM] (inactive)
O=C(CCCl)OCCOc1ccccc1 | 98.8% (inactive)
c1ccc(Oc2c3ccccc3nc3ccccc23)cc1 | 12.2% (inactive)
Nc1cccc2cccc(O)c12 | 82.1% (inactive)
CCOP(=O)(NC(c1ccccc1)c1ccccc1)OCC | 107% (inactive)
CC1CC2C3CCC4=CC(=O)CCC4(C)C3CCC2(C)C1(O)C(=O)CO (stereo not given) | 123% (inactive)
O=C(O)Cc1ccc(Cl)cc1 | 99.6% (inactive)
CCN(CC)CCOC(=O)Nc1c(C(C)C)cccc1C(C)C | 105% (inactive)
CCCCCCCCCCCCCCCCCCSC(=N)N | 100% (inactive)
C#CCSc1nnnn1-c1ccccc1 | 102% (inactive)
Nc1c(Br)cc(O)c2c1C(=O)c1ccccc1C2=O | 88.8% (inactive)
C=CCN1CCCC1=O | 109% (inactive)
COC1OC(COC(C)=O)C(OC(C)=O)C(OC(C)=O)C1OC(C)=O (stereo not given) | 101% (inactive)
CN1CCCN(C(c2ccccc2)c2ccc(Cl)cc2)CC1 (stereo not given) | 86.3% (inactive)

Compound | growth
COc1cccc(N=CNc2cccc(OC)c2)c1 | 105% (inactive)
O=S1(=O)c2ccccc2Oc2ccccc21 | 106% (inactive)
CSc1nc2[nH]ncc2c(=O)[nH]1 | 92% (inactive)
c1ccc(-c2ccc3ccccc3c2)cc1 | 84.5% (inactive)
Cc1ccc(NC(=O)c2ccccc2Cl)cc1 | 103% (inactive)
COC1OC(C(COC(C)=O)OC(C)=O)C(OC(C)=O)C(OC(C)=O)C1OC(C)=O (stereo not given) | 129% (inactive)
CC1CCC(C(C)(C)[N+](C)(C)C)CC1 (stereo not given) | 100% (inactive)
CCN(CC)CCCC(C)NC(=S)N/N=C(\C)c1ccccn1 (stereo not given) | 92.6% (inactive)
CCOc1ccc(C(=O)O)cc1 | 95.3% (inactive)
COC(=O)C1=C(C)C(=O)CC1 | 104% (inactive)
O=C(O)CSCC(=O)Nc1cc(C(F)(F)F)ccc1Cl | 101% (inactive)
O=C(CCl)Oc1ccc([N+](=O)[O-])cc1 | 128% (inactive)
CCNC(=O)Oc1ccc[nH]c1=O | 95.2% (inactive)
CC(C)(C)NCCC(O)c1cc(C(F)(F)F)nc2c(C(F)(F)F)cccc12 (stereo not given) | 65.5% (inactive)
O=C(O)c1cccc(-n2ncc(Cl)c(Cl)c2=O)c1 | 98.3% (inactive)
Oc1cc2ccccc2c(-c2c(O)c(O)cc3ccccc23)c1O | 33.9% (inactive)
CC(=O)c1cccc(NS(=O)(=O)c2ccc(C)cc2)c1 | 86.9% (inactive)
N=C(N)c1nn(C2OC(CO)C(O)C2O)c2nc[nH]c(=O)c12 (stereo not given) | -19.4% (active)
N#C/C(=C\NC(=S)N=Nc1c(O)[nH]c2ccccc12)c1nc2ccccc2s1 | 94.6% (inactive)
CCOC(=O)c1ccc(Nc2sc(C(=O)c3ccc(Br)cc3)c(N)c2C#N)cc1 | 20.8% (inactive)
